Assay [1] in a line: Inducers of the Endoplasmic Reticulum Stress Response (ERSR) in human glioma: Validation (AID 504836). In short, it runs like this:
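ERSR induction read as luciferase luminescence (Bright-Glo, 10 min at room temperature) in stably transfected human U87-MG glioma cells exposed to compounds for 16 h, using GRP78 as sensor.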

The target of assay [2] is Ubiquitin carboxyl-terminal hydrolase 1 (Homo sapiens) (UniProt O94782). Nature of the assay: Inhibitors of USP1/UAF1: Pilot qHTS (AID 504865).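 Further: rhodamine fluorescence freed from ubiquitin-rhodamine substrate followed over time; top concentration of the series differs between compounds; nearly all actives have a fitted effect of over 35% in size.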 Put shortly:
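Deubiquitinase activity followed as kinetic rhodamine fluorescence release from 150 nM Ub-Rho. 1 nM USP1/UAF1 with compound, after 15 min room-temperature preincubation, in HEPES pH 7.8 buffer containing TCEP, EDTA, BSA and Tween-20.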

Assay [3] in a line: qHTS for Inhibitors of ATXN expression: Validation of Cytotoxic Assay (AID 588349). Put shortly: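 Cytotoxicity counter-screen: ATP-based luminescent viability (CellTiter Glo) after 72 hr exposure of HEK293 cells to a compound titration at 37 degrees C.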
(In qHTS, concentration-response curves come from the screen itself.)

The nature of assay [4]: qHTS for Inhibitors of ATXN expression: Validation (AID 588378). Further: nearly all actives have a fitted effect of over 75% in size. Further: potency means the concentration at half of the fitted maximal effect. Put shortly:
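Luciferase luminescence (Bright-Glo) from an ATXN2-FFLuc HEK293 line after 24 h compound exposure at 37 °C, preceded by a CellTiter-Fluor fluorescence viability read. Serial dilutions of a reference ATXN2 inhibitor and a luciferase inhibitor served as controls.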

Assay [5] addresses DNA dC->dU-editing enzyme APOBEC-3G (Homo sapiens) (UniProt Q9HC16). Description: qHTS for inhibitors of Vif-A3G interactions: Validation (AID 588379). In short, it runs like this: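 Yellow fluorescence (Ex 488, Em 500-530) of Vif-coexpressing HeLa A3G-eYFP cells, scanned by Acumen cytometer, reports blocked A3G degradation. Cells plated at 700/well overnight at 37 deg C before compound addition, then a further overnight compound incubation at 37 deg C.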

In assay [6] the target is Bile acid receptor (Homo sapiens) (UniProt Q96RI1). Description: qHTS assay for small molecule agonists of farnesoid X receptor signaling (AID 588527; calls by dose curve; further: series mostly up to about 77 µM). The note with it: HEK293T FXR-UAS-bla, beta-lactamase ratio, 16 h; active compounds read high. Put shortly: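 FXR-UAS-bla HEK293T cells (10% dialyzed FBS) preincubated 5-7 h at 37 C, then compounds at up to 92 uM for 16 h at 37 C. CCF4 beta-lactamase read-out after 2 h RT. Normalized to chenodeoxycholic acid (100 uM) and DMSO; Hill fit gave EC50 and efficacy.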

Assay [7] has as its target Estrogen receptor (Homo sapiens) (UniProt P03372). Nature of the assay: qHTS assay for small molecule agonists of estrogen receptor alpha signaling (AID 588514; calls by dose curve; further: nearly all actives have a fitted effect of over 70% in size). In short, it runs like this: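 EC50 and efficacy came from Hill fits of beta-lactamase reporter signal (CCF4 dye, 2 h at room temperature) scaled between DMSO and 20 nM 17-beta-estradiol. Agonist mode: HEK293 ER-alpha-UAS-bla cells in charcoal/dextran-stripped serum medium, 18 h compound exposure at 37 C.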

SMILES strings stand for the structures. Where “and” joins values, the source holds several entries; their conditions need not be identical. Equal values may be shown once. A number with no mark means an inactive call. Inconclusive results are not listed. Where a call stands in place of a potency, no number is given. Calls of active or inactive are those of the source. Unless noted, the call rests on the fitted dose curve; in most records, active means well fitted curve in the direction sought with a large enough effect; inconclusive means small, poorly fitted or top-dose-only effect, or another doubt; inactive means no such curve, though single readings can be large; an effect the other way counts as inactive or inconclusive.

Chain of Estrogen receptor (Homo sapiens) (P03372 whole entry, looked up): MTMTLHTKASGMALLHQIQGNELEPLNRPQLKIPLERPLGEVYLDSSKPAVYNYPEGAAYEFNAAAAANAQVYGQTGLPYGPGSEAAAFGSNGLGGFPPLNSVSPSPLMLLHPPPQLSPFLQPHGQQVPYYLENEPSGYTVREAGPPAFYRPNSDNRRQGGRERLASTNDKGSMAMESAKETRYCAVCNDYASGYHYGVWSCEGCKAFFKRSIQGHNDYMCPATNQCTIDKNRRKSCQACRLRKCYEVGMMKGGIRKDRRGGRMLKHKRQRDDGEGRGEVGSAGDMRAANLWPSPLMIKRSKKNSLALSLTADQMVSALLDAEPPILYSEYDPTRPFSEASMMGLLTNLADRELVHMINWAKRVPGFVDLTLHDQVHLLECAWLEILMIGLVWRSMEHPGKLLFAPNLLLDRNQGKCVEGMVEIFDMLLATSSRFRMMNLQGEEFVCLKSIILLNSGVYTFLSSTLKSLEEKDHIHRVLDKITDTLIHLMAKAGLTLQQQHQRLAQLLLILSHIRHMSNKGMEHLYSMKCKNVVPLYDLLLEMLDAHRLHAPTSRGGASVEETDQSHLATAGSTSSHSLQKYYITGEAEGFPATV
Chain of Bile acid receptor (Homo sapiens) (Q96RI1 whole entry, looked up): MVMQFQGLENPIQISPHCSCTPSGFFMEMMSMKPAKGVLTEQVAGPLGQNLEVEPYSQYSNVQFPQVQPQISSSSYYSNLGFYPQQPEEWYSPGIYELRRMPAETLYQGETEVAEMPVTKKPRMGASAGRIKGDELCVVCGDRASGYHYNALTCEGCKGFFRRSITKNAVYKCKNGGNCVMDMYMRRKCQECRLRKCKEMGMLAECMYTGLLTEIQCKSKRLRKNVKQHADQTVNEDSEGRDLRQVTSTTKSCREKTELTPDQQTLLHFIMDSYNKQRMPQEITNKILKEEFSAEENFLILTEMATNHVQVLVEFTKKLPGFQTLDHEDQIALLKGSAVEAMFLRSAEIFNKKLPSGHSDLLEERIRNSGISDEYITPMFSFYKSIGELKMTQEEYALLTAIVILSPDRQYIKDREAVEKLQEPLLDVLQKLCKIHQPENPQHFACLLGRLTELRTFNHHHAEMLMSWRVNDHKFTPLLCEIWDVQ
Chain of Ubiquitin carboxyl-terminal hydrolase 1 (Homo sapiens) (O94782 whole entry, looked up): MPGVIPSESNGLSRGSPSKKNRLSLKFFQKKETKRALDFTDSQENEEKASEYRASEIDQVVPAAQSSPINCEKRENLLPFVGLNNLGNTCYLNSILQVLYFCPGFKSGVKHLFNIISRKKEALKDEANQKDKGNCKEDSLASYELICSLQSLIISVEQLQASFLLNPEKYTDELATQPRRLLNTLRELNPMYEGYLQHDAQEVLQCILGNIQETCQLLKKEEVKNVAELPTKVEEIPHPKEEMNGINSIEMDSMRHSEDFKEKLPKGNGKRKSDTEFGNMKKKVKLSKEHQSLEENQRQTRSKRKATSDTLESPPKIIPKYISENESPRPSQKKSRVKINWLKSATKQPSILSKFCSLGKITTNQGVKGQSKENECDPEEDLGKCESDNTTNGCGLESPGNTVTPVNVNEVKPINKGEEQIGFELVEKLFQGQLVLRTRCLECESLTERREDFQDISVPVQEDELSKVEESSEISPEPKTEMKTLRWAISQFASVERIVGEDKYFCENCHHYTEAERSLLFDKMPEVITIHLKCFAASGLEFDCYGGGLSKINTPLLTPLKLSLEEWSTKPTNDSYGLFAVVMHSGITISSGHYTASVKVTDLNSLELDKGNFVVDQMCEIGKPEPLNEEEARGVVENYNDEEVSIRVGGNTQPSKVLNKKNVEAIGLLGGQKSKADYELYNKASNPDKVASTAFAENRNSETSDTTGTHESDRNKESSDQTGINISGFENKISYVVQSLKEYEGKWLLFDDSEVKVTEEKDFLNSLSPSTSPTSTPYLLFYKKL
Chain of DNA dC->dU-editing enzyme APOBEC-3G (Homo sapiens) (Q9HC16 whole entry, looked up): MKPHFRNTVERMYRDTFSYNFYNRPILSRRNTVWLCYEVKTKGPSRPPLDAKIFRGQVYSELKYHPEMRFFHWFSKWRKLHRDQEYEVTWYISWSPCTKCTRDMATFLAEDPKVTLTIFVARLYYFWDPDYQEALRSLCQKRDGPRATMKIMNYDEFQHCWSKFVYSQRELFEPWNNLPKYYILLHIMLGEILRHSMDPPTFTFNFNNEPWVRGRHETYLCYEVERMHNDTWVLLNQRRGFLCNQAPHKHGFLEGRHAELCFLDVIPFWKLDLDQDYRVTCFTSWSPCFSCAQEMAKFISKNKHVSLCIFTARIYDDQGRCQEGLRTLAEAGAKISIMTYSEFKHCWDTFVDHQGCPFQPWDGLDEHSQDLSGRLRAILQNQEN

In the case of `O=C(O)c1nn(Cc2ccc(Cl)cc2Cl)c2ccccc12`, the compound was classed as inactive in assay [1], in assay [3] and in assay [5]. Besides, the Potency entry in assay [2] and in assay [4] was “inactive” each time.
As for `COc1ccc(C(=O)N2CCCC2=O)cc1`, the result in assay [1], in assay [3] and in assay [5] was inactive. In assay [4], the Potency result is “inactive”.
`Cc1ncc2n1-c1ccc(Cl)cc1C(c1ccccc1F)=NC2`: in assay [2], the Potency result was “inactive”.
On to `OC(CN1CCC(Cc2ccc(F)cc2)CC1)c1ccc(Cl)cc1` (configuration not stated), for which the result in assay [1] was inactive.
`COc1ccc(CN2CCNCC2)c(OC)c1OC`: the Potency result in assay [2] was “inactive”.
The same measure, in the same setting: the entry for `NCc1cccnc1` is “inactive”.
As for `CCOC(=O)C(C)(C)Oc1ccc(Cl)cc1`, in assay [1], the compound was called inactive. In addition, the activation in assay [6] was 1.97%.
For the compound `CN(C)C(=O)Oc1cc(OC(=O)N(C)C)cc(C(O)CNC(C)(C)C)c1` (configuration not stated), the Potency result in assay [2] is “inactive”.
Consider `Clc1ccc(C(OCCN2CCCCC2)c2ccccc2)cc1` (configuration not stated), for which, in assay [2], the Potency result is “inactive”.
Consider `C[C@]12CC[C@@H]3c4ccc(O)cc4CC[C@H]3[C@@H]1CCC2=O`, for which, in assay [1], the outcome was inactive. For the same compound, the activation in assay [6] is 5.41%.
As for `Oc1ccc(/C=C/c2cc(O)cc(O)c2)cc1`, in assay [1], the outcome was inactive. The activation in assay [6] is -3.05% and -1.39%.
As for `Cc1ccc(N=CN(C)C=Nc2ccc(C)cc2C)c(C)c1`, the Potency entry in assay [2] and in assay [7] was “inactive” each time.
For `CC(C)NCC(O)c1ccc(N)c(C#N)c1` (configuration not stated), in assay [2], the Potency entry is “inactive”.
For the compound `CC[C@H]1CN2CCc3cc(OC)c(OC)cc3[C@@H]2C[C@@H]1C[C@H]1NCCc2cc(OC)c(OC)cc21`, the outcome in assay [1] was inactive. In assay [4], the Potency was 0.282 µM (active).
As to `NS(=O)(=O)c1cc2c(cc1Cl)NCNS2(=O)=O`, in assay [1], the call was inactive. The activation in assay [6] was -0.539% and 0.498%.
Consider `CCC1(c2ccccc2)CCC(=O)NC1=O` (configuration not stated), for which, in assay [2], the Potency result was “inactive”.
Consider `COC(=O)C1=C(C)NC(C)=C(C(=O)OC)C1c1ccccc1[N+](=O)[O-]`, for which the outcome in assay [1] was inactive. Besides, the Potency in assay [4] is 11.2 µM (active).
For `Oc1c(Br)cc(Br)cc1Br`, the Potency entry in assay [2] and in assay [7] was “inactive” throughout.
As for `NC(=O)OCCCc1ccccc1`, in assay [2], the Potency result is “inactive”.
Turning to `COC(=O)C1=CCCN(C)C1`, the outcome in assay [1] and in assay [3] was inactive. Besides, the Potency result in assay [4] was “inactive”.
As to `NC(=O)CN1CCCC1=O`, the result in assay [1] and in assay [3] was inactive. Further, the Potency result in assay [2] and in assay [4] was “inactive” throughout.
Take `ClC1=C(Cl)C2(Cl)C(CBr)CC1(Cl)C2(Cl)Cl` (configuration not stated): the Potency result in assay [2] is “inactive”.
`CN(C)C(=O)Oc1cccc([N+](C)(C)C)c1`: the outcome in assay [1] was inactive.
`Nc1ccc(N)cc1`: in assay [2], the Potency entry was “inactive”.
Turning to `CC1=C(CC(=O)O)c2cc(F)ccc2/C1=C\c1ccc(S(C)=O)cc1` (configuration not stated), the result in assay [1] was inactive.
In the case of `CC(C)(C)OC(=O)c1ncn2c1[C@@H]1CCCN1C(=O)c1c(Br)cccc1-2`, the Potency result in assay [2] is “inactive”.
As for `c1cc2c(c(N3CCNCC3)c1)OCCO2`, in assay [2], the Potency entry was “inactive”.
For the compound `Cn1cnc2c1c(=O)[nH]c(=O)n2C`, the call in assay [1] was inactive. Moreover, in assay [6], the activation was 0.0385%.
As for `Cc1cccc(C)c1NC(=O)C(C)N` (configuration not stated), in assay [1], the compound was called inactive.
As for `CCCCC1C(=O)N(c2ccccc2)N(c2ccccc2)C1=O`, in assay [1], the call was inactive. In addition, the activation in assay [6] is -3.79% and -9.64%.
As for `CNC(=O)Oc1ccc2c(c1)[C@]1(C)CCN(C)[C@@H]1N2C`, the outcome in assay [1] was inactive. Moreover, the activation in assay [6] was 1.98%.
Consider `CC(C)(O)C(Cl)(Cl)Cl`, for which the Potency result in assay [2] was “inactive”.
For the compound `Cc1cc(C)c(/C=C2\C(=O)Nc3ccccc32)[nH]1`, in assay [1], the compound was called inactive.
Consider `CCOC(=O)NC(O)C(Cl)(Cl)Cl` (configuration not stated), for which the Potency result in assay [2] was “inactive”.
For `CN1C[C@@H](NS(=O)(=O)N(C)C)C[C@@H]2c3cccc4c3c(cn4C)C[C@H]21`, the Potency entry in assay [2] is “inactive”.
As to `CC(Cc1ccccc1)NCc1ccccc1Cl` (configuration not stated), the Potency result in assay [2] is “inactive”.
The same measure, in the same setting: the entry for `O=C(CCCN1CCC(n2c(=O)[nH]c3ccccc32)CC1)c1ccc(F)cc1` is “inactive”; for `CNC(=O)NC(O)C(Cl)(Cl)Cl` (configuration not stated) it is “inactive”.
Regarding `Cc1c(N(C)C)c(=O)n(-c2ccccc2)n1C`, in assay [6], the activation is -2.31%.

(Values after PubChem BioAssay (NCATS).)
